Experimental data as given in PubChem BioAssay AID1159580 (chemical genetic matrix, 2015).
“And” between values parts separate entries of the source, which are not always exact repeats. Identical values can stand only once. Out of some 5,500 compounds screened, about 2,000 (36%) were called active. Roughly 18% stayed inconclusive and do not appear here. No stated cut-off is given here; in the data, active means normalized growth mostly below about 0.91 (no sharp cut-off); inconclusive means no clear call, values can overlap the other calls; inactive means mostly above about 0.92. This is one part of the list.

Assay: chemical genetic growth profiling, strain panel (AID 1159580);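 further: tested at 20 µM; growth read once vehicle control cultures reached saturation at 30 °C; 1 = growth at the plate median or of vehicle wells; lower values mean less growth of the strain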
Settings: S. cerevisiae deletion strains, growth OD

Measured: normalized growth

c1ccc(N=Nc2ccccc2)cc1
inactive: locus YAL021C, strain ccr4, hits give low values 1.02 | locus YAL026C, strain drs2, hits give low values 0.998 | locus YAL030W, strain snc1, hits give low values 0.985 | locus YBL061C, strain skt5, hits give low values 0.991 | locus YBR009C, strain hhf1, hits give low values 0.985 | locus YBR021W, strain FUR4, hits give low values 1.01 | locus YBR023C, strain chs3, hits give low values 0.99 | locus YBR171W, strain sec66, hits give low values 0.975 | locus YBR229C, strain ROT2, hits give low values 1 | locus YBR231C, strain swc5, hits give low values 0.984 | locus YBR279W, strain paf1, hits give low values 0.985 | locus YCL011C, strain gbp2, hits give low values 0.992 | locus YCL016C, strain dcc1, hits give low values 0.982 | locus YCL029C, strain bik1, hits give low values 1.03 | locus YCL061C, strain MRC1, hits give low values 0.993 | locus YCL069W, strain vba3, hits give low values 0.988 | locus YCR088W, strain abp1, hits give low values 0.991 | locus YDL005C, strain med2, hits give low values 0.977 | locus YDL035C, strain GPR1, hits give low values 0.981 | locus YDL040C, strain nat1, hits give low values 0.985 | locus YDL074C, strain BRE1, hits give low values 0.942 | locus YDL101C, strain DUN1, hits give low values 0.979 | locus YDL134C, strain PPH21, hits give low values 0.968 | locus YDL185W, strain tfp1, hits give low values 1.01 | locus YDL192W, strain arf1, hits give low values 1.03 | locus YDR001C, strain nth1, hits give low values 0.987 | locus YDR069C, strain doa4, hits give low values 0.995 | locus YDR101C, strain arx1, hits give low values 1.02 | locus YDR137W, strain rgp1, hits give low values 0.911 | locus YDR150W, strain NUM1, hits give low values 1 | locus YDR159W, strain sac3, hits give low values 1.01 | locus YDR162C, strain NBP2, hits give low values 1.01 | locus YDR195W, strain ref2 0.994 | locus YDR297W, strain sur2, hits give low values 0.987 | locus YDR318W, strain mcm21, hits give low values 1.02 | locus YDR334W, strain swr1, hits give low values 0.989 | locus YDR335W, strain msn5, hits give low values 0.972 | locus YDR388W, hits give low values 1.03 | locus YDR392W, strain spt3, hits give low values 0.992 | locus YDR502C, strain sam2, hits give low values 1.02 | locus YEL003W, strain gim4, hits give low values 0.996 | locus YEL037C, strain rad23, hits give low values 0.988 | locus YEL061C, strain CIN8 (second series), hits give low values 0.976 | locus YEL061C, strain CIN8, hits give low values 1 | locus YER015W, strain faa2, hits give low values 0.996 | locus YER016W, strain bim1, hits give low values 0.992 | locus YER110C, hits give low values 1.03 | locus YER111C, strain swi4, hits give low values 0.987 | locus YER155C, strain BEM2 (second series), hits give low values 0.906 | locus YER155C, strain BEM2, hits give low values 1.01 | locus YER167W, strain BCK2, hits give low values 0.998 | locus YFR010W, strain ubp6, hits give low values 0.99 | locus YGL078C, strain dbp3, hits give low values 1.02 | locus YGL086W, strain mad1, hits give low values 1.01 | locus YGL167C, strain pmr1, hits give low values 0.992 | locus YGL173C, strain kem1, hits give low values 0.993 | locus YGL227W, strain vid30, hits give low values 0.992 | locus YGL240W, strain doc1, hits give low values 0.975 | locus YGL248W, strain PDE1, hits give low values 0.982 | locus YGL253W, strain hxk2, hits give low values 0.996 | locus YGR078C, strain PAC10, hits give low values 0.939 | locus YGR135W, strain pre9, hits give low values 1.02 | locus YGR229C, strain SMI1, hits give low values 0.966 | locus YGR252W, strain gcn5, hits give low values 0.999 | locus YHR013C, strain ard1, hits give low values 1.07 | locus YHR027C, strain rpn1, hits give low values 0.987 | locus YHR030C, strain SLT2, hits give low values 1.01 and 0.972 | locus YHR079C, strain IRE1 (second series), hits give low values 1.02 | locus YHR079C, strain IRE1, hits give low values 0.967 | locus YHR094C, strain hxt1, hits give low values 1.03 | locus YHR129C, strain ARP1, hits give low values 1 | locus YHR142W, strain chs7, hits give low values 1.01 | locus YHR200W, strain rpn10, hits give low values 1.03 | locus YIL066C, strain RNR3, hits give low values 0.986 | locus YIL073C, strain SPO22, hits give low values 1.08 | locus YIL125W, strain kgd1, hits give low values 1.01 | locus YIR030C, strain dcg1, hits give low values 1.04 | locus YJL092W, strain hpr5, hits give low values 0.976 | locus YJL095W, strain BCK1 (second series), hits give low values 0.979 | locus YJL095W, strain BCK1, hits give low values 0.983 and 0.961 | locus YJL115W, strain asf1, hits give low values 0.989 | locus YJL129C, strain trk1, hits give low values 0.969 | locus YJL134W, strain LCB3, hits give low values 1.01 | locus YJL154C, strain vps35, hits give low values 0.984 | locus YJL164C, strain tpk1, hits give low values 0.996 | locus YJL166W, strain qcr8, hits give low values 0.976 | locus YJL168C, strain set2, hits give low values 1.02 | locus YJL187C, strain SWE1 (second series), hits give low values 0.971 | locus YJR043C, strain POL32, hits give low values 0.996
